Measured values published in ChEMBL document CHEMBL3988442, “University of Dundee, Small-Polar-MMV Screening Library” (2021).
Hit rate of the full screen: of about 69,000 compounds, about 950 (1.4%) showed an effect of 50% or more. This excerpt belongs to a sample that is enriched for strong results.

What follows are compounds tested on Mycobacterium tuberculosis (assay: Cornell M. t heat shock assay; note: in the data most compounds retested in dose-response had high values).
Type: functional, organism-based
Parameters: dose or concentration left out as unconfirmed

| Structure (SMILES) | Percent Effect [%] |
| --- | --- |
| COC1COC2(CCN(Cc3ccc(Cl)cc3)CC2)C1.O=C(O)C(F)(F)F (stereo not drawn) | -23.85 |
| CO[C@H]1C[C@@H]2CN(C(=O)c3cc4ccc(F)cc4[nH]3)C[C@@H]2C1 | 35.64 |
| COc1c(CNC2CCCOc3ccc(F)cc32)c(C(C)C)nn1C.Cl (stereo not drawn) | -10.1 |
| Cc1cc(C)n(-c2cncc(NCCC(=O)NC(C)C)n2)n1 | -1.343 |
| O=C(O)C(F)(F)F.O=C(O)C(F)(F)F.c1cncc(COCc2nnn3c2CN(Cc2ccsc2)CC3)c1 | -26.71 |
| O=C(O)C(F)(F)F.c1cnc(NCc2nnn3c2CN(Cc2ccco2)CCC3)nc1 | -16.16 |
| Cc1ccccc1-n1cc(-c2ccnc(N3CCCC(O)C3)n2)cn1 (stereo not drawn) | 0.7216 |
| CC(C)CCN1CCc2cc(C(=O)N(C)C)c(NCC3CC3)nc2CC1.O=C(O)C(F)(F)F.O=C(O)C(F)(F)F | -33.33 |
| CN(C)CCNC(=O)c1ccc2ccc(N(C)CC3CC3)n2c1 | -34.83 |
| Cc1oncc1C(=O)N[C@@H]1CN(Cc2ccco2)C[C@@H]2CCCO[C@@H]21.O=C(O)C(F)(F)F | 4.265 |
| CC(C)N1CCN(c2ccc3ccc(C(=O)NC4CCCC4)cn23)CC1.O=C(O)C(F)(F)F | 67.57 |
| Cc1nc(Cn2c3c(ccc2=O)CC(NC(C)C)CC3)cs1.O=C(O)C(F)(F)F.O=C(O)C(F)(F)F (stereo not drawn) | 34.33 |
| Cc1cccc(CN2C[C@@H]3CN(C(=O)c4cnoc4C)C[C@@H]3C2=O)n1.O=C(O)C(F)(F)F | -1.837 |
| CS(=O)(=O)N1CCN(c2ccnc(N3CCCCC3)n2)CC1 | 54.19 |
| COCCn1cncc1CN1CCCC(C(=O)Cc2ccccc2)C1 (stereo not drawn) | 2.668 |
| Cc1ccc(CN2CC(O)CN(C(=O)OCC(C)C)CC2=O)cc1 (stereo not drawn) | 52.29 |
| CCc1ncc(C(=O)N2CCCN(C3CCCC3)CC2)cn1 | -5.155 |
| CCn1ncnc1CN(C/C=C/c1ccccc1)CCOC | -13.31 |
| Cc1cnn(CC2CCCCN2Cc2ncc(C(C)(C)C)o2)c1 (stereo not drawn) | -8.099 |
| O=S(=O)(CCN1CCOC(Cn2cccn2)C1)C(F)(F)F (stereo not drawn) | 103.2 |
| O=C(CN1CCCS1(=O)=O)Nc1ccc(OC(F)F)cc1 | -14.39 |
| CCN(C)c1ncnc2c1CCN(Cc1csc(C)n1)CC2.O=C(O)C(F)(F)F.O=C(O)C(F)(F)F | 2.134 |

| Structure (SMILES) | Percent Effect [%] |
| --- | --- |
| Cn1cnc(S(=O)(=O)N2CCCC2)c1Cl | 74.4 |
| CNc1nc(C)cc(NCc2cc(C)cc3c(C)c(C)[nH]c23)n1 | 64.43 |
| COC(=O)N1CCC(Nc2cccc(F)c2C(C)=O)C1 (stereo not drawn) | 10.56 |
| CC(C)c1nnc(N2C[C@@H]3CC[C@H](C2)N(Cc2ccccc2)C3)s1 | 34.82 |
| O=C(O)C(F)(F)F.O=C(c1cnccn1)N1C[C@@H](OCc2cccnc2)[C@H]2OCCC[C@H]21 | -23.96 |
| Cc1noc(NCc2ccc(F)cc2)n1 | -14.89 |
| Cc1cccc(CN2CCC(Cc3ccccc3F)CC2)n1 | 100.5 |
| CCOCC1CN(c2ccc(C)nn2)Cc2cnn(CC)c21.O=C(O)C(F)(F)F.O=C(O)C(F)(F)F (stereo not drawn) | 34.67 |
| Nc1cc(N2CCCC(COc3ccc(F)cc3)C2)ncn1 (stereo not drawn) | -15.24 |
| CCCn1cnnc1CNC(=O)C1COc2ccc(OC)cc2C1 (stereo not drawn) | -18.38 |
| CCc1ccc(-c2cc(C(F)(F)F)nc(N3CCC(N)CC3)n2)cc1 | 103 |
| CCn1ccnc1CN1CCCC1c1noc(C2CC2)n1 (stereo not drawn) | -4.423 |
| Cc1csc(C(Cc2ccsc2)NC(=O)CN(C)Cc2cccnc2)n1.Cl (stereo not drawn) | -9.769 |
| Cc1ccc(-n2cc(CN3CCOCC3)c(-c3cccc(C)c3)n2)cc1 | 101.4 |
| Cc1csc(NCC(=O)c2c[nH]c3ccccc23)n1.I | 13.99 |
| CCN(CC)S(=O)(=O)N1CCCC1c1cccc(Nc2ncc(C)s2)n1 (stereo not drawn) | 70.89 |
| COCCC(=O)N1C[C@H]2CN(Cc3cccc(C)n3)C(=O)[C@H]2C1.O=C(O)C(F)(F)F | -12.42 |
| C=Cc1ccc(CN2CCCC3(CNC(=O)c4ccccc4O3)C2)cc1 (stereo not drawn) | -6.668 |
| Cc1cnc2cc(C3CCN(C(=O)c4ccncc4)CC3)[nH]c2n1 | 11.57 |
| NC(=O)Cc1ccc(OCc2noc(C(=O)N3CCCC3)n2)cc1 | -10.23 |
| CC(C)CN1CC(O)CN(C(=O)c2cccc(C(F)(F)F)c2)CC1=O (stereo not drawn) | 3.734 |
| CN(C)CCN1CCCC12CCN(C(=O)c1ccncc1)CC2.O=C(O)C(F)(F)F.O=C(O)C(F)(F)F | 6.106 |

| Structure (SMILES) | Percent Effect [%] |
| --- | --- |
| CCOCCNC1(c2ccc(Cl)cc2)CCOCC1 | 12.33 |
| CC(CCSc1ccccc1)N1CCCN(C(N)=O)CC1 (stereo not drawn) | 30.42 |
| CN1CCOC(CNCc2csc(C3CCCC3)n2)C1 (stereo not drawn) | 51.17 |
| CCc1cc(NC2CCOCC2)n2nc(C)c(C)c2n1 | -7.332 |
| Cc1cccc(CN2CCC(NS(C)(=O)=O)CC2)n1 | 10.63 |
| CCc1cnc(N)nc1NCc1ccc(OC)c(OC)c1 | 5.948 |
| CCC(CN1CCN(C)CC1)NC(=O)C1(c2cccc(F)c2)CC1.O=C(O)CC(O)(CC(=O)O)C(=O)O (stereo not drawn) | 1.881 |
| CCSc1ccccc1C(=O)N(CCOC)Cc1ccoc1 | -23.21 |
| Cc1nc(CN2CCCC(N(C)c3cnc4ccccc4n3)C2)no1 (stereo not drawn) | 68.17 |
| Cc1cccc(N2CCc3ncc(CNS(C)(=O)=O)n3CC2)n1.O=C(O)C(F)(F)F | -36.69 |
| COc1ccc(-c2nc(CN3CCc4c(ncn4C)C3)cs2)cc1 | 174 |
| CC(Cn1cccn1)NCc1nc(-c2ccccc2Cl)no1 (stereo not drawn) | 1.662 |
| Cc1nc(-c2ccc(Cl)cc2)n(CC(=O)NC(C)C)c(=O)c1CCO | 47.89 |
| Cc1nnc(N2CC[C@H]3C[C@H](C(=O)N4CCOCC4)O[C@H]3C2)s1.O=C(O)C(F)(F)F | 5.897 |
| Cl.O=S(=O)(c1ccc(Cl)cc1)N1CCc2nc(C3CCNCC3)ncc2C1 | 15.18 |
| O=C(O)C(F)(F)F.O=C(O)C(F)(F)F.c1cncc(N2CCCn3nnc(CN4CCCCC4)c3C2)c1 | 0.6199 |
| O=C(Nc1cnccn1)[C@@H]1C[C@H]2OCC[C@H]2N(Cc2ccsc2)C1.O=C(O)C(F)(F)F | -23.53 |
| Cc1cnn(CC(C)NCc2ccc(OCc3nccn3C)cc2)c1 (stereo not drawn) | -7.408 |
| Cl.O=C(C1CCC1)N1C[C@@H](c2ccsc2)[C@@H]2CN(C3CCCC3)CC[C@@H]21 | -4.778 |
| CC(C)CN1CCN(C(=O)CCn2cccn2)CC1 | 37.09 |
| Cc1ccccc1C(C)NC(=O)Cc1c(C)nc2cc(=O)[nH]n2c1C (stereo not drawn) | 33.63 |
| O=S(=O)(Cc1nc(C2CC2)no1)c1cc(F)ccc1F | 12.65 |

| Structure (SMILES) | Percent Effect [%] |
| --- | --- |
| O=C(O)C(F)(F)F.O=C(c1ccno1)N1CCc2ncnc(-c3ccncc3)c2CC1 | 1.058 |
| CCn1ncc(-c2cc(C(F)(F)F)nc(N3CCC(N)CC3)n2)c1C | 23.29 |
| Cc1ccc(N2CCC(c3[nH]ncc3Cc3ccccc3)CC2)nn1 | 102.6 |
| Cl.FC(F)CNc1cnc(C2CCNCC2)cn1 | 9.975 |
| Cc1ccc(CN2C[C@@H]3CCN(Cc4cccnc4)C(=O)[C@H]3C2)s1.O=C(O)C(F)(F)F.O=C(O)C(F)(F)F | -19.89 |
| Cc1noc(C2CCN(C(=O)CCc3ccccn3)CC2)n1 | 13.4 |
| Cn1cc(CN2C[C@@H]3COC[C@]3(C(=O)NCCc3ccccc3)C2)cn1.O=C(O)C(F)(F)F | -18.43 |
| O=C(c1cc(-c2ccn(CC3CC3)n2)n2ccccc12)N1CCOCC1 | 104.4 |
| c1coc(-c2nc3c(c(NCc4n[nH]c5c4CCC5)n2)CCNCC3)c1 | -50.31 |
| O=C(CCc1cncc(F)c1)NS(=O)(=O)c1ccc(F)cc1F | 21.56 |
| CS(=O)(=O)N1CCN(c2ccnc(N3CCCC3)n2)CC1 | 3.373 |
| Cc1ccc(CN[C@@H]2COC[C@H]2c2ccc(F)cc2)cc1C.O=C(O)CC(O)(CC(=O)O)C(=O)O | -6.111 |
| O=C(O)C(F)(F)F.c1ccn(Cc2nnc3n2CCCN(Cc2ccoc2)C3)c1 | -15.36 |
| CNC(=O)c1cn(C(C)(C)C)c2ncccc12 | 4.278 |
| Cc1noc(C)c1CN1C[C@@H]2COC[C@H](C(=O)N3CCCCO3)[C@@H]2C1.O=C(O)C(F)(F)F | 10.78 |
| O=C(O)C(F)(F)F.O=C1Nc2ccccc2C12CCN(Cc1cccs1)CC2 | -5.404 |
| Cc1ccc2cc(C(=O)NCCN3CCS(=O)(=O)CC3)c(C)nc2c1 | 96.87 |
| Cn1cc(C[C@H]2[C@H](O)CCN2CC2CC2)cn1.O=C(O)C(F)(F)F | 6.686 |
| COCCN1CCc2c(cnc(-c3ccccc3)c2C(=O)O)C1.O=C(O)C(F)(F)F | -9.252 |
| O=C(O)C(F)(F)F.O=C(c1ccc(F)cc1)N1C[C@H]2CCC[C@@]2(COCc2ccccn2)C1 | 7.203 |
| COc1cc(C(=O)Nc2nc(C)no2)ccc1OC(F)F | 79.09 |
| CCCc1cc(=O)[nH]c(-c2cccc(CN3CCN4CCCC4C3)c2)n1 (stereo not drawn) | 0.7345 |
